Experimental data: the supplement of paper PMC4166925
± gives the standard deviation of the averaged measurements. Whole data set: some 33,000 sequences, median “E-score (dimensionless, -0.5 to 0.5)” near -0.046, cut for the highest 2% near 0.36. What follows is part of a selection rich in the highest values, with near analogues and random picks from the rest.

These sequences were tested on T1, SpTbr T-box DNA-binding domain (GST fusion) (assay: PBM E-score of 8-mer (E-score (dimensionless, -0.5 to 0.5)); Tbr is Tbrain of the sea star Patiria miniata (Pm) or the sea urchin Strongylocentrotus purpuratus (Sp); higher = stronger binding preference). Conditions: the construct has about 5 more residues each side.
T1 sequence: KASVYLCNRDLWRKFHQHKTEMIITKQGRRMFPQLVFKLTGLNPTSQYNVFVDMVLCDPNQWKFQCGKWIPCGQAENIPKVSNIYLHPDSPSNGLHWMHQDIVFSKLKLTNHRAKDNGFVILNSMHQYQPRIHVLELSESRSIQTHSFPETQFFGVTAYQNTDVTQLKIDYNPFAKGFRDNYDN
Procedure: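 Universal protein-binding microarray (Agilent AMADID 016060, 60-bp probes with a 35-bp variable region) incubated with 200 nM GST-fused Strongylocentrotus purpuratus Tbr T-box DNA-binding domain (residues 362-554) in PBS pH 7.5. Scored for every ungapped 8-mer (given with its reverse complement) as E-score (range -0.5 to 0.5; >0.45 counts as bound) and Z-score of median probe intensity. Two replicate arrays (datasets 1 and 2).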
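Further: protein at 200 nM in PBS on universal double-stranded arrays.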

Row | Sequence | PBM E-score of 8-mer
1 | CCTCATAA | -0.0692 ± 0.021
2 | CGCACGTC | 0.331 ± 0.013
3 | ACTGTCAA | 0.183 ± 0.035
4 | ACGTTAAC | 0.255 ± 0.013
5 | CCCTGTCG | -0.00439 ± 0.04
6 | GAGTGCAA | 0.0398 ± 0.012
7 | GTCGACAC | 0.394 ± 0.018
8 | CAGATAGA | -0.131 ± 0.025
9 | ATCGCACG | 0.345 ± 0.027
10 | GATTTTCC | -0.00302 ± 0.027
11 | GACCATAC | -0.206 ± 0.012
12 | CATTTTCA | 0.0656 ± 0.088
13 | GGTACTAC | -0.3 ± 0.033
14 | ATGTCAAC | 0.267 ± 0.024
15 | AGTAAATA | -0.121 ± 0.066
16 | AGCTTTCA | -0.132 ± 0.045
17 | ATTGAAGG | -0.0895 ± 0.13
18 | CGCGAAGA | 0.371 ± 0.01
19 | CCCCTACG | -0.185 ± 0.019
20 | ACTTGTGG | 0.205 ± 0.00054
21 | AATTGGGA | -0.0875 ± 0.07
22 | TCTGTCAA | 0.109 ± 0.046
23 | AGTTGTCG | 0.293 ± 0.033
24 | ACACCTCA | 0.4607 ± 0.0039
25 | GTCCACAA | 0.153 ± 0.039
26 | CGCGAAAC | 0.344 ± 0.0048

Row | Sequence | PBM E-score of 8-mer
27 | GAGTGTGC | 0.296 ± 0.015
28 | AACGCATG | 0.0228 ± 0.0081
29 | GTGCGTCA | 0.187 ± 0.009
30 | AGTTACTG | -0.0684 ± 0.048
31 | AGTTAGCG | 0.304 ± 0.0085
32 | GTTGACCA | 0.142 ± 0.036
33 | GATGTCAC | 0.296 ± 0.023
34 | TCTGACAA | -0.0245 ± 0.056
35 | AGGTCAAT | -0.202 ± 0.093
36 | GTGATCAA | 0.144 ± 0.022
37 | TGCGCGAA | 0.349 ± 0.036
38 | GCAGAGAA | -0.328 ± 0.0058
39 | AGGTCGAC | -0.00677 ± 0.036
40 | GATGCGCA | 0.014 ± 0.028
41 | GAGATGGC | -0.0157 ± 0.0073
42 | ATGGTGTA | 0.127 ± 0.015
43 | CTGCGACA | 0.198 ± 0.036
44 | GGTGCCTA | 0.0923 ± 0.1
45 | CTCGCGCC | 0.412 ± 0.031
46 | ATGTGTCC | 0.144 ± 0.014
47 | ACGAGAAC | 0.186 ± 0.0072
48 | TGGTGTAA | 0.292 ± 0.059
49 | CGCGAACG | 0.422 ± 0.013
50 | AAAAAAGT | -0.074 ± 0.11
51 | CACCTAAA | 0.3188 ± 0.00098
52 | CCATGGCG | -0.204 ± 0.015

Row | Sequence | PBM E-score of 8-mer
53 | GCTTCACA | 0.347 ± 0.013
54 | AATCTTCC | -0.133 ± 0.036
55 | ATCGTCAC | 0.381 ± 0.011
56 | GGAGCCCC | -0.206 ± 0.022
57 | CAACACGG | 0.0142 ± 0.003
58 | GCGTGTCA | 0.313 ± 0.024
59 | AACCTTCC | -0.169 ± 0.048
60 | AAGGTGAC | 0.381 ± 0.026
61 | CAGTATTC | -0.193 ± 0.092
62 | AGCGCGAC | 0.253 ± 0.026
63 | AGGTGTGG | 0.486 ± 0.0081
64 | AATAACAC | 0.294 ± 0.062
65 | GCACTCCC | 0.128 ± 0.051
66 | CGCACCCA | 0.372 ± 0.029
67 | TGTCAACA | 0.4051 ± 0.0019
68 | CTTCGCCC | -0.0235 ± 0.028
69 | CGACACCC | 0.416 ± 0.028
70 | GCTTGACA | 0.258 ± 0.034
71 | CCATAAGG | -0.0717 ± 0.0012
72 | AATGCAGT | -0.188 ± 0.028
73 | ATGGTGTG | 0.39 ± 0.023
74 | GCTGGGCC | -0.144 ± 0.0084
75 | ACCGACAC | 0.373 ± 0.0082
76 | GTCTATAA | -0.0104 ± 0.0026
77 | ACGAGCTA | -0.118 ± 0.015
78 | CACGTGTA | 0.272 ± 0.0034

Row | Sequence | PBM E-score of 8-mer
79 | AATCTCAT | -0.0127 ± 0.017
80 | ACGCACCT | 0.366 ± 0.0075
81 | ATTGTCAA | 0.225 ± 0.019
82 | ACTGCTGC | -0.0667 ± 0.011
83 | GCGAGAAA | 0.342 ± 0.0013
84 | ACACGTGA | 0.283 ± 0.011
85 | ACTCACGG | 0.061 ± 0.057
86 | AACGTGTG | 0.4114 ± 0.0041
87 | CGCAAGGA | -0.051 ± 0.018
88 | ATTGGTCC | -0.197 ± 0.039
89 | TGAGAGAA | 0.0644 ± 0.036
90 | AGACACCA | 0.251 ± 0.032
91 | ATGCGTGA | 0.374 ± 0.0053
92 | AACAGGTG | 0.364 ± 0.028
93 | AGAGAAAT | -0.0136 ± 0.08
94 | CCACCCTC | 0.0803 ± 0.068
95 | AAGTGTTC | 0.226 ± 0.11
96 | AGAGTGTA | 0.0671 ± 0.0042
97 | AAGTTTAT | -0.141 ± 0.074
98 | GTGGCAAA | 0.309 ± 0.024
99 | GGTGTCGA | 0.453 ± 0.015
100 | CTTTGACA | 0.174 ± 0.035
101 | GAGTTTGA | 0.00341 ± 0.029
102 | AAGTGACC | 0.233 ± 0.041
103 | ATATTAAA | -0.0775 ± 0.025
104 | CCCAATGA | -0.198 ± 0.013

Row | Sequence | PBM E-score of 8-mer
105 | AGATTAGC | 0.0489 ± 0.043
106 | AGGTGACA | 0.469 ± 0.015
107 | GATCTCAC | 0.371 ± 0.02
108 | CCAGCGGA | -0.0913 ± 0.043
109 | GACCTACA | -0.0944 ± 0.046
110 | AGGGTGTG | 0.449 ± 0.011
111 | AAACCGCG | 0.0876 ± 0.057
112 | AACCACTT | -0.0435 ± 0.018
113 | ACAGGTGA | 0.373 ± 0.0074
114 | CTTTCACA | 0.44384 ± 0.0002
115 | AAAGTGTA | 0.112 ± 0.073
116 | ATTAACAC | 0.45 ± 0.015
117 | ATGGTGTC | 0.392 ± 0.005
118 | CAGTGTGC | 0.106 ± 0.0063
119 | CATGTGTC | 0.3458 ± 0.0021
120 | CCACCTGC | 0.269 ± 0.0095
121 | ACGAGGTG | 0.419 ± 0.019
122 | ACACAGTA | 0.116 ± 0.02
123 | AAACGTGT | 0.368 ± 0.018
124 | CTGTGACA | 0.31 ± 0.011
125 | CTCGCAGA | 0.0495 ± 0.024
126 | GCGAACGC | 0.3749 ± 0.0018
127 | GGGGTAAC | -0.0298 ± 0.022
128 | GGATTGGA | -0.187 ± 0.026
129 | TACGACCA | -0.249 ± 0.12
130 | GGTTAACA | 0.287 ± 0.012

Row | Sequence | PBM E-score of 8-mer
131 | GCGTGACC | 0.369 ± 0.004
132 | CTTAACCC | -0.000625 ± 0.011
133 | ACCCGAAC | -0.0199 ± 0.021
134 | CGCGCGCC | 0.173 ± 0.064
135 | CTTTCAAA | -0.203 ± 0.0062
136 | AAGGTTAG | -0.0571 ± 0.0011
137 | AGACAACG | -0.0213 ± 0.033
138 | GACCTTTA | -0.242 ± 0.0044
139 | AAGGTACG | -0.0434 ± 0.066
140 | ACAAGGTA | 0.0584 ± 0.021
141 | CACAACAA | 0.285 ± 0.028
142 | GCAATACA | -0.0823 ± 0.031
143 | AGTTCACA | 0.442 ± 0.013
144 | ATGTTAGA | -0.136 ± 0.095
145 | AGTTCTGA | -0.131 ± 0.043
146 | AGGAGGGG | 0.0237 ± 0.0028
147 | AACCTATA | -0.123 ± 0.024
148 | CGGGGTGC | 0.233 ± 0.02
149 | CACCGATC | 0.154 ± 0.014
150 | ACTGTCTG | 0.126 ± 0.021
151 | ACTAACAA | 0.152 ± 0.039
152 | AGCTGTGA | 0.393 ± 0.0083
153 | ATGGGCCG | -0.31 ± 0.017
154 | CCCGACAG | 0.0718 ± 0.038
155 | CTATAGAG | -0.282 ± 0.072
156 | ATTTGCAC | 0.239 ± 0.043

Row | Sequence | PBM E-score of 8-mer
157 | AGTTGTGG | 0.164 ± 0.06
158 | AACACCTG | 0.463 ± 0.0057
159 | ACAAAACA | 0.0943 ± 0.064
160 | CTATCCTA | -0.171 ± 0.0083
161 | CAACACGA | 0.185 ± 0.0087
162 | AACTGCTC | 0.00139 ± 0.031
163 | ACGCGTGA | 0.407 ± 0.0058
164 | AAAAGGTG | 0.41 ± 0.0094
165 | AGGGCTGG | -0.253 ± 0.011
166 | ATGTGTTA | 0.444 ± 0.015
167 | GGTTGTCA | 0.338 ± 0.0013
168 | CCGCAGAC | -0.143 ± 0.042
169 | AGGTGTTC | 0.3819 ± 0.00093
170 | ATCGCGAG | 0.255 ± 0.0054
171 | TAACCTCA | -0.153 ± 0.018
172 | CTGTCACA | 0.358 ± 0.01
173 | AGGCGGTG | -0.0537 ± 0.076
174 | CTCGTATA | -0.142 ± 0.0069
175 | AGCGGTGC | -0.00638 ± 0.018
176 | AAACTTGC | 0.102 ± 0.0067
